HCV inhibitor: HCV inhibition; Huh7.5.1 HCVcc-Cre infection, luciferase reporter, 44 h; Potency, µM (top dose mostly 41.8 µM), usual class: inhibitors; 340,000 tested, 3.4% active; AID 651820; active means well fitted inhibition curve with a large enough effect; inconclusive means small, poorly fitted or top-dose-only effect, or another doubt; inactive means no such curve, though single readings can be large or run the other way
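Cells seeded at 1,000/well and cultured 4 h, then compounds added followed by HCVcc-Cre virus (~0.5 moi). After 44 h further culture, luciferase substrate was added, plates held 15 min at room temperature, and luminescence read for 15 sec.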
HCMV antiviral: human cytomegalovirus inhibition; 410,000 tested, 4.5% active; activity change, negative = inhibition, % at 57.5 µM; HFF cells, HCMV-luciferase reporter, 72 h; hits give low values; AID 1259415; in the data active means activity change below about -60%; inconclusive means no clear call, values can overlap the other calls; inactive means above about -39%
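Luciferase read-out from HCMV-luciferase-infected HFFs (MOI 1 PFU/cell) 72 h post infection at 37C; compounds added after 16 h cell attachment; activity normalized between buffer-only basal and Salinomycin (10uM) inhibitor controls.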
LASV entry inh: Lassa virus entry inhibition | Lassa virus pseudotype entry inhibition, cell reporter | Potency, µM (series often up to 37.9 µM), usual class: inhibitors | 300,000 tested, 1.2% active; calls by dose curve; tested in HEK293 cells; further: nearly all actives have a fitted effect of over 50% in size
FMDV antiviral: blocks foot and mouth disease virus; FMDV antiviral cell-based qHTS; Potency, µM (top dose mostly 57.9 µM), actives largely listed as inhibitors; 410,000 tested, 1.2% active; calls by dose curve; tested in HEK293T cells; further: read-out not given here; nearly all actives have a fitted effect of over 45% in size
Marburg entry inh: inhibitors of Marburg virus binding or cell entry; Marburg virus pseudotyped entry inhibition, cell reporter; Potency, µM (top dose mostly 37.8 µM), most hits filed as inhibitors; 300,000 tested, 1.8% active; AID 540276; calls by dose curve; tested in HEK293 cells
A number is an active result; n = inactive; u = inconclusive; x = not tested or not shown; ! = not active in a repeat; [ ] = another dose, or the depositor's remark. Compounds with a hit are over-represented: about 7.9% of the library has one in this group of screens.

SMILES	HCV inhibitor	HCMV antiviral	LASV entry inh	FMDV antiviral	Marburg entry inh
C[C@@H]1CN(Cc2ccc3c(c2)CN(Cc2cccc(O)c2)CCO3)C[C@H](C)O1	x	x	x	n	x
O=S(=O)(NC1CC1)c1ccc(S(=O)(=O)N2CCc3ccccc32)cc1	u	-81	n	u	n
COc1cc(/C=C/C(=O)c2ccc(NS(=O)(=O)c3ccc(C)cc3)cc2)cc(OC)c1O	u	-101	u	n	u
O=C(Nc1cc([N+](=O)[O-])ccc1N1CCCC1)c1ccco1	n	n	n	n	n
Cc1ccc(C(C)C)cc1NC(=O)Nc1ccc([N+](=O)[O-])cc1	13µM	-102	x	u	x
Cc1ccc(C)n1C1C(=O)N(Cc2ccc(C(F)(F)F)cc2)c2ccccc21 (configuration not stated)	x	n	x	x	x
CC1CN(c2nnc(NC(=O)c3ccccc3)s2)CC(C)O1 (configuration not stated)	n	n	n	n	u
COC(=O)C(Cc1ccccc1)OS(N)(=O)=O (configuration not stated)	n	n	x	n	x
Cc1ccc(NC(=O)CCCn2c(=O)c3cccn3c3ccccc32)c(C)c1	x	n	n	n	x
Cn1c(=O)c(C#N)c(-c2ccc(F)cc2)c2cc(C(=O)c3cc(Cl)cc(Cl)c3O)cnc21	11µM	-61	x	u	x
COc1ccccc1CNc1cc(-c2ccccc2)nc2nncn12	x	-87	n	n	u
CCCNC(=O)N1CCC2(CC1)CN(C(=O)c1ccccc1)[C@H](CO)c1[nH]c3cc(OC)ccc3c12	x	n	x	x	x
S=C(NCCc1ccccc1)NN=C1CCCCCC1	n	-92	n	n	n
Brc1ccc(N=Nc2ccc3ccccc3n2)cc1	n	u	1.1µM	10µM	u
O=C1/C(=C/Nc2ccc3c(c2)OCO3)CCc2ccccc21	u	-62.0	1.41µM	u	u
NS(=O)(=O)c1cccc(NS(=O)(=O)c2ccc(/C=C/C(=O)O)cc2)c1	n	n	n	n	n
c1ccc(-c2cc(-c3nnc4n3N=C(c3ccc5ccccc5c3)CS4)[nH]n2)cc1	n	-95.9	n	u	u
O=C(c1ccc(Cl)c(S(=O)(=O)N2CCCCC2)c1)N1CCN(c2ccccc2)CC1	u	-77	u	u	u
CCCCn1nnnc1C(c1cc2ccccc2o1)N1CCN(c2cc(C)nc3ccccc23)CC1 (configuration not stated)	x	-103	x	n	x
COC(=O)C[C@@H]1CC[C@@H](NC(C)=O)[C@@H](CO)O1	x	n	x	n	x
CCCC(=O)OCc1cnc(C)c2oc(=O)c(C(=O)Nc3ccc(F)cc3C)cc12	x	n	n	n	x
COc1ccc(OCCNC(=S)Nc2cccc3ccccc23)cc1	u	-84	n	n	n
Cn1cc(Br)c(NS(=O)(=O)c2ccc(Cl)s2)n1	n	n	x	n	x
CCC1CCCCN1C(=O)c1cc(COc2ccc(-n3cncn3)cc2)on1 (configuration not stated)	32µM	-61	n	u	n
Cc1ccc(NC(=O)CCCn2c3ccccc3c(=O)c3cc(C)ccc32)c(Br)c1	x	u	2.8µM	n	x
SMILES	HCV inhibitor	HCMV antiviral	LASV entry inh	FMDV antiviral	Marburg entry inh
Cc1ccc(S(=O)(=O)N2CCN(Cc3ccccc3)CC2)c(C)c1N(C)S(=O)(=O)c1ccccc1	u	-81	u	n	u
Nc1nc2nc[nH]c2c(=O)[nH]1	5µM	x	x	n	x
CCc1ccc(C2=CSC3=NCCN23)cc1	n	n	x	n	x
CCc1cccc(C)c1NC(=O)c1cccc(C(=O)Nc2c(C)cccc2CC)c1	x	n	n	n	x
CCN1/C(=C/C=C/C=C/C=C/c2sc3ccccc3[n+]2CC)Sc2ccccc21	u	-96	x	10µM	x
CCCCCCCC/C=C\CCCCCCCC(=O)OC[C@@H](O)COP(=O)(O)O	x	x	x	n[6.7 µM]	x
Cc1c(N2CCCC2)cc2c(c1NC(=O)c1ccccc1Cl)C(C)(C)CC2(C)C	25µM	n	x	n	x
CC(=O)Nc1cnn(Cc2ccc(Br)cc2)c1	n	n	n	n	n
CN(C)c1nc2c(N)ncnc2n1C1OC(CO)C(O)C1O (configuration not stated)	n	n	n	n	n
CN1CCN(c2ncc3nc(-c4ccc(Cl)cc4)c(=O)n(Cc4cccs4)c3n2)CC1	x	x	x	n	x
COc1cc(Cl)c(NS(=O)(=O)c2ccc(-c3cnc(C4CC4)o3)cc2)c(OC)c1	x	-76.0	u	u	x
